Assay outcomes: PubChem BioAssay, several laboratories
Hits are enriched below; roughly 7.2% of the tested compounds scored in any of these assays.
SUMO Mot1 rescue – blocks SUMOylation pathway, rescuing yeast Mot1-301 growth; S. cerevisiae Mot1-301 growth rescue, ATP luminescence, 38.5C; percent above DMSO median, 100 means doubled; growth rescue, % at 18.8 µM; 320,000 tested, 1% active; AID 2716;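 active = every valid replicate shows activation above 250% relative to neutral control wells; inactive = the rest, any valid replicate at or below 250%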;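 also: OY570 slx delta 5 strain wells were the positive control but not used for scaling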
VLA-4 inh – inhibition in a human VLA-4 binding assay; P13612; VLA-4 expressing cells, ligand binding flow cytometry; inhibition, % (about 7 µM as worked out from the volumes in the protocol); 330,000 tested, 0.2% active; AID 2557; in the data active = inhibition above about 50%
A1 inh – inhibitors of the anti-apoptotic protein A1, read as caspase activation; 330,000 tested, 0.066% active; caspase activation, % (no concentration beside the values); MEF A1-2A-BIM cells, Caspase-Glo 3/7 luminescence, 3 h; percent of clofoctol response, vehicle zero; AID 2462;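 active = over half of replicate activation scores above 10%, or exactly half above 10 with the replicate mean above 10; inconclusive = replicate mean below 10 yet half the replicates above 10; inactive = over half of replicates below 10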
AHR act – human AHR activation | P35869 | AHR-responsive luciferase reporter cells, luminescence | AID 2796 | 320,000 tested, 2.5% active | activation, % at 5 µM; in the data active = activation above about 47%;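 also: 0% = vehicle wells and 100% = reference agonist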
Efflux pump mplx – inhibitors of Candida antifungal efflux pumps expressed in yeast; S. cerevisiae Candida pump triplex, Nile Red efflux; inhibition, % at 10 µM; 330,000 tested, 0.44% active;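 active = plate passing quality check with inhibition over a set limit, or well fluorescence over plate mean plus 4 SD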;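 also: Nile Red retained in pooled yeast measured as flow cytometry median fluorescence; 0% = buffer negative control and 100% = Enniatin B positive control; higher means more Nile Red kept so more efflux inhibition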
ALR inh – human ALR oxidase inhibition via reduced H2O2. P55789. purified ALR, DTT oxidation, H2O2 HRP-luminol luminescence. inhibition, % (concentration not given with the values). 290,000 tested, 3.8% active. AID 485317;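 active = mean replicate inhibition above about 79%, with every replicate also reaching it, limit read from the data; inconclusive = only one of the two criteria met; inactive = mean below limit and not every replicate reaching it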
Target sequence (P55789 whole entry, looked up): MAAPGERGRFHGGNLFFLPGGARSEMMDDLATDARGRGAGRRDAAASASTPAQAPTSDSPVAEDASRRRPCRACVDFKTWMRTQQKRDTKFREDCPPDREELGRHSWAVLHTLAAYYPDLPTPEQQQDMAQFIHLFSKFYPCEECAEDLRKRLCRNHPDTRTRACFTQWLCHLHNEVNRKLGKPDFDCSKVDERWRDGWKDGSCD
* marks the source's active call; other numbers are inactive results.

What do the screens show for `Cc1cccc(-c2ocnc2C(=O)Nc2ccccc2NC(=O)c2ccccn2)c1`?
SUMO Mot1 rescue: -5.6; VLA-4 inh: -1.4; A1 inh: -0.5; AHR act: 55.8*; Efflux pump mplx: -0.4

How did CCN(CC)c1ccc(CNc2nc3ccccc3n2C)cc1 do in these assays?
SUMO Mot1 rescue: -20.7; VLA-4 inh: 9.9; A1 inh: -1.8; AHR act: 21.7; Efflux pump mplx: 0.0; ALR inh: 98.0*

How did COc1c(/C=N/NC(=O)c2ccncc2)c(CCN(C)C(C)=O)cc2c1OCO2 do in these assays?
SUMO Mot1 rescue: -0.5; VLA-4 inh: 18.1; A1 inh: 1.8; AHR act: 6.4; Efflux pump mplx: 0.0; ALR inh: -10.4

How did O=C(Nc1n[nH]c(=S)s1)c1ccc2ccccc2c1 do in these assays?
SUMO Mot1 rescue: 1.1; VLA-4 inh: -9.7; A1 inh: -1.9; AHR act: 5.8; Efflux pump mplx: -0.2; ALR inh: 97.9*

Results for COc1cccc(-c2nnc(SCC(=O)NC3CCS(=O)(=O)C3)n2C)c1 (stereo not drawn) ?
SUMO Mot1 rescue: 87.4; VLA-4 inh: 5.4; A1 inh: -0.2; AHR act: -0.4; Efflux pump mplx: 0.5; ALR inh: -1.0

Results for CCOc1ccccc1NC(=O)c1ccccc1-c1nc(-c2ccccc2OC)no1 ?
SUMO Mot1 rescue: 0.3; VLA-4 inh: -16.5; A1 inh: 0.3; AHR act: 63.6*; Efflux pump mplx: 0.1; ALR inh: -5.0

How did N#Cc1ccccc1NC(=O)CN1C(=O)NC(Cc2c[nH]c3ccccc23)C1=O (stereo not drawn) do in these assays?
VLA-4 inh: -11.6; AHR act: 78.1*; Efflux pump mplx: 0.1

How did Cc1ccc(S(=O)(=O)N(C)C)cc1NC(=O)CN1C(=O)NC(Cc2ccccc2)C1=O (stereo not drawn) do in these assays?
SUMO Mot1 rescue: -0.5; VLA-4 inh: 1.4; A1 inh: 0.1; AHR act: -0.3; Efflux pump mplx: 0.0; ALR inh: -6.2

Results for O=C(CCN1c2ccccc2Sc2ccccc21)OCC(=O)N1CCN(C(=O)c2ccco2)CC1 ?
SUMO Mot1 rescue: 535.9; VLA-4 inh: -5.3; A1 inh: -0.9; AHR act: -2.3; Efflux pump mplx: 0.0; ALR inh: 91.5*

What do the screens show for `CCNC(=O)CCS(=O)(=O)c1ccc2ccccc2c1`?
SUMO Mot1 rescue: 4.1; VLA-4 inh: 32.8; A1 inh: 1.1; AHR act: -1.0; Efflux pump mplx: 0.0; ALR inh: 98.6*

How did Cc1ccc(CNc2ccc3c(c2)ncn3C(C)C)cc1 do in these assays?
SUMO Mot1 rescue: 17.1; VLA-4 inh: -5.0; A1 inh: 0.6; AHR act: 21.4; Efflux pump mplx: 0.3; ALR inh: 93.1*

Results for COc1ccc(OC)c(/C=C2\SC(=S)N(NS(=O)(=O)c3ccccc3)C2=O)c1 ?
SUMO Mot1 rescue: -11.4; VLA-4 inh: 2.6; A1 inh: 1.1; AHR act: 0.8; Efflux pump mplx: -0.1; ALR inh: 61.2

How did CCn1c(=O)c2c3c(sc2n2c(=S)[nH]nc12)CCC3 do in these assays?
SUMO Mot1 rescue: -8.1; VLA-4 inh: 8.7; A1 inh: 0.3; AHR act: 0.6; Efflux pump mplx: 0.0; ALR inh: 86.8*

What do the screens show for `Cc1c(Cc2ccccc2)c(=O)oc2cc(OCC(=O)NCC(O)c3ccccc3)ccc12` (stereo not drawn)?
SUMO Mot1 rescue: -1.6; VLA-4 inh: 8.1; A1 inh: 0.3; AHR act: 3.4; Efflux pump mplx: -0.2; ALR inh: 5.1

How did O=c1[nH]c(C2CCN(S(=O)(=O)c3ccccc3F)CC2)nc2c1nnn2Cc1ccc(OC(F)(F)F)cc1 do in these assays?
VLA-4 inh: -9.2; AHR act: -1.6; Efflux pump mplx: 0.0; ALR inh: -8.1

Results for O=C(CSc1ccc(-c2cccnc2)nn1)c1ccc([N+](=O)[O-])cc1 ?
SUMO Mot1 rescue: 178.4; VLA-4 inh: -9.4; A1 inh: 0.2; AHR act: 58.0*; Efflux pump mplx: 0.1; ALR inh: inconclusive

What do the screens show for `O=C(c1ccccc1)N1CCC(c2nc3c(nnn3Cc3ccccc3Cl)c(=O)[nH]2)CC1`?
SUMO Mot1 rescue: -15.3; VLA-4 inh: -13.6; A1 inh: 1.3; AHR act: 1.8; Efflux pump mplx: 0.0; ALR inh: -4.3

Results for CC1CC(C)CN(C2CCCCC2NS(=O)(=O)c2ccc(Cl)cc2)C1 (stereo not drawn) ?
SUMO Mot1 rescue: -12.7; VLA-4 inh: 4.5; A1 inh: 0.3; AHR act: 0.0; Efflux pump mplx: -0.4; ALR inh: -19.8
